Laboratory results from the supplement of paper PMC10849652.
Of roughly 8,800 targets only a part is listed; those with a hit were picked by preference. About 0.5% of all pairs of compound and target were hits.

Legend:
Assay in all cases: log2 fold change, soluble protein after heating vs DMSO (PISA); higher = thermal stabilisation; K562 lysate, 10 uM; active = over 0.2 and 3.5 SD of the protein, either way, in both replicates (recomputed)
erlotinib = compound: C#Cc1cccc(Nc2ncnc3cc(OCCOC)c(OCCOC)cc23)c1 [erlotinib]
Summary of the method: (§1)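 Thermal stability, expressed as log-two fold change relative to solvent controls, is given from duplicates. Crude K562 extract in PBS pH 7.4 with 1 mM MgCl2, at 1 mg/mL protein, was treated with 10 μM compound for 30 min and heated in aliquots for 3 min across 48°C-58°C. After pooling, adjustment to 0.5% NP-40 at 4°C and centrifugation at 21,000xg for 90 min, supernatant protein was measured by TMTpro 16plex LC-MS/MS with channel sums equalised.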

[1] = compound: C/C(=N\NC(=O)C1=CC(=CC=C1)S(=O)(=O)N2CCOCC2)/C3=C(C=CC(=C3)Cl)O
Summary of the method: as §1

[2] = compound: C1=CC(=CC=C1C2=NC3=C(N2)C=C(C=C3)C(=O)N)OC4=CC=C(C=C4)Cl
Summary of the method: as §1

[3] = compound: C1=CC2=C(C=CC(=C2)/C=C\3/C(=O)NC(=NCC4=CC=CS4)S3)N=C1
Summary of the method: as §1

[4] = compound: C1=CC2=NC=CN=C2C=C1/C=C/3\C(=O)NC(=O)S3
Summary of the method: as §1

[5] = compound: C1=CC=C(C=C1)C2=NC(=C(N2)C3=CC=NC=C3)C4=CC(=C(C=C4)Cl)O
Summary of the method: as §1

[6] = compound: C1=CC=C2C(=C1)C3=NNC4=CC=CC(=C43)C2=O
Summary of the method: as §1

[7] = compound: C1CCN(C1)C(=O)NC2=CC=CC(=C2)NC3=NC=C(C(=N3)NCCC4=CN=CN4)Br
Summary of the method: as §1

[8] = compound: C1CN(CCC1(CC2=CC=C(C=C2)Cl)N)C3=NC=NC4=C3C=CN4
Summary of the method: as §1

IRAK-1-4 Inhibitor I = compound: C1COCCN1CCN2C3=CC=CC=C3N=C2NC(=O)C4=CC(=CC=C4)[N+](=O)[O-] [IRAK-1-4 Inhibitor I]
Summary of the method: as §1

ibrutinib = compound: C=CC(=O)N1CCC[C@@H](n2nc(-c3ccc(Oc4ccccc4)cc3)c3c(N)ncnc32)C1 [ibrutinib]
Summary of the method: as §1

[9] = compound: CC(=O)c1cnc2ccc(-c3cc(Cl)c(O)c(Cl)c3)nc2c1N[C@H]1CC[C@H](CN(C)C)CC1
Summary of the method: as §1

ralimetinib = compound: CC(C)(C)Cn1c(N)nc2ccc(-c3[nH]c(C(C)(C)C)nc3-c3ccc(F)cc3)nc21 [ralimetinib]
Summary of the method: as §1

[10] = compound: CC(C)(O)CC(=O)NCCn1ccc2ncnc(Nc3ccc(Oc4cccc(C(F)(F)F)c4)c(Cl)c3)c21
Summary of the method: as §1

[11] = compound: CC(C)C1=C2N=C(C=C(N2N=C1)NCC3=CC=CC=C3)NCCCCCCN
Summary of the method: as §1

[12] = compound: CC1=C(C(CC(=O)N1)C2=CC=C(C=C2)C(F)(F)F)C(=O)NC3=C(C=C4C(=C3)C=NN4)F
Summary of the method: as §1

[13] = compound: CC1=C(C2=C(C=C1)C(=O)C3=CC=CC=C3N2CCCN)C
Summary of the method: as §1

[14] = compound: CC1=C(C=C(C=C1)NC(=O)C2=CC(=CC=C2)C(C)(C)C#N)NC3=CC4=C(C=C3)N=CN(C4=O)C
Summary of the method: as §1

[15] = compound: CC1=C(C=C(C=C1)NC(=O)C2=CC(=CC=C2)N(C)C)NC(=O)C3=CC=C(C=C3)O
Summary of the method: as §1

[16] = compound: CC1=CC=C(C=C1)SC2=C3C=C(SC3=CN=C2)C(=O)N
Summary of the method: as §1

Measured: log2 fold change

UBXN6 (UniProt Q9BZV1)
Chain of UniProt Q9BZV1 (Q9BZV1 whole entry, looked up): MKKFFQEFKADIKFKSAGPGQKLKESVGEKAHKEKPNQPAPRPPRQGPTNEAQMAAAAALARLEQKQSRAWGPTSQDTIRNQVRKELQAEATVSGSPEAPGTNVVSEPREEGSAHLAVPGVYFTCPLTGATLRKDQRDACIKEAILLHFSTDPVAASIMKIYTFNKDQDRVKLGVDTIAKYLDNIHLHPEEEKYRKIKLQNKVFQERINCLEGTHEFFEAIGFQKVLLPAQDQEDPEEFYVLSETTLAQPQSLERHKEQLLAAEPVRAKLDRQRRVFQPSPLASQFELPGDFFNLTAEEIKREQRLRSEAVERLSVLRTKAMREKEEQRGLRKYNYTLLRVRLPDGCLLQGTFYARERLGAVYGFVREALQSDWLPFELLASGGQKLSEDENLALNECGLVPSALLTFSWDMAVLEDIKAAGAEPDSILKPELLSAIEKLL
inactive: erlotinib -0.02 | [1] 0.001 | [2] 0.001 | [3] -0.024 | [4] 0.006 | [5] 0.036 | [6] -0.073 | [7] 0 | [8] -0.005 | IRAK-1-4 Inhibitor I -0.007 | ibrutinib 0.046 | [9] 0.174 | ralimetinib 0.037 | [10] -0.012 | [11] 0.019 | [12] 0.121 | [13] -0.059 | [14] -0.038 | [15] 0.031 | [16] 0.041

TSFM (UniProt P43897)
Chain of UniProt P43897 (P43897 whole entry, looked up): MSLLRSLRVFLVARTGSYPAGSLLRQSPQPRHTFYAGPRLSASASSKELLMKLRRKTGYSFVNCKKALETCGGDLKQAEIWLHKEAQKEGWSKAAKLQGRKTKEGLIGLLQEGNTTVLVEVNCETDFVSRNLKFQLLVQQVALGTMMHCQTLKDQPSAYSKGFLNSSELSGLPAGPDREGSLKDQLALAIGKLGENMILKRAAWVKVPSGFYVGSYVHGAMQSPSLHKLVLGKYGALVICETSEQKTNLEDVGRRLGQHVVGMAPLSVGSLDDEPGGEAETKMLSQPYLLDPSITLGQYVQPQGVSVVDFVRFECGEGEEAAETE
inactive: erlotinib -0.013 | [1] 0.009 | [2] -0.035 | [3] -0.003 | [4] -0.002 | [5] 0.017 | [6] -0.063 | [7] 0.024 | [8] 0.034 | IRAK-1-4 Inhibitor I -0.024 | ibrutinib 0.004 | [9] -0.05 | ralimetinib 0.03 | [10] 0.026 | [11] 0.015 | [12] -0.024 | [13] -0.003 | [14] 0.116 | [15] 0.017 | [16] -0.063

TRIM11 (UniProt Q96F44)
Chain of UniProt Q96F44 (Q96F44 whole entry, looked up): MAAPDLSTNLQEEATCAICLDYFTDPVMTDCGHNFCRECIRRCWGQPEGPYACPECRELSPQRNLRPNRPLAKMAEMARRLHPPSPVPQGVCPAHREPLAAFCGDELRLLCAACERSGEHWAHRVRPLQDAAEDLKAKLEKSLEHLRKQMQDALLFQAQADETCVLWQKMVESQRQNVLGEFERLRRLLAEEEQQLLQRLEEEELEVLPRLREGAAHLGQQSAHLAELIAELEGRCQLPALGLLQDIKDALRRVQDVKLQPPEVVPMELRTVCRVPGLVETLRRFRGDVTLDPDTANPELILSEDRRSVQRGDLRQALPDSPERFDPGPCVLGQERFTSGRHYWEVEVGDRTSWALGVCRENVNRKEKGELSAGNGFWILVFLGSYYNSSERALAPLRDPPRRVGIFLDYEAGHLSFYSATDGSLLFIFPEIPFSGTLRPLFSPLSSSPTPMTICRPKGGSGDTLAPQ
inactive: erlotinib 0.005 | [1] -0.012 | [2] -0.008 | [3] -0.002 | [4] 0.012 | [5] -0.018 | [6] -0.032 | [7] -0.046 | [8] 0.002 | IRAK-1-4 Inhibitor I 0.043 | ibrutinib 0.008 | [9] 0.05 | ralimetinib -0.009 | [10] -0.049 | [11] -0.011 | [12] -0.067 | [13] -0.04 | [14] 0.005 | [15] -0.014 | [16] 0.036

TUBGCP3 (UniProt Q96CW5)
Chain of UniProt Q96CW5 (Q96CW5 whole entry, looked up): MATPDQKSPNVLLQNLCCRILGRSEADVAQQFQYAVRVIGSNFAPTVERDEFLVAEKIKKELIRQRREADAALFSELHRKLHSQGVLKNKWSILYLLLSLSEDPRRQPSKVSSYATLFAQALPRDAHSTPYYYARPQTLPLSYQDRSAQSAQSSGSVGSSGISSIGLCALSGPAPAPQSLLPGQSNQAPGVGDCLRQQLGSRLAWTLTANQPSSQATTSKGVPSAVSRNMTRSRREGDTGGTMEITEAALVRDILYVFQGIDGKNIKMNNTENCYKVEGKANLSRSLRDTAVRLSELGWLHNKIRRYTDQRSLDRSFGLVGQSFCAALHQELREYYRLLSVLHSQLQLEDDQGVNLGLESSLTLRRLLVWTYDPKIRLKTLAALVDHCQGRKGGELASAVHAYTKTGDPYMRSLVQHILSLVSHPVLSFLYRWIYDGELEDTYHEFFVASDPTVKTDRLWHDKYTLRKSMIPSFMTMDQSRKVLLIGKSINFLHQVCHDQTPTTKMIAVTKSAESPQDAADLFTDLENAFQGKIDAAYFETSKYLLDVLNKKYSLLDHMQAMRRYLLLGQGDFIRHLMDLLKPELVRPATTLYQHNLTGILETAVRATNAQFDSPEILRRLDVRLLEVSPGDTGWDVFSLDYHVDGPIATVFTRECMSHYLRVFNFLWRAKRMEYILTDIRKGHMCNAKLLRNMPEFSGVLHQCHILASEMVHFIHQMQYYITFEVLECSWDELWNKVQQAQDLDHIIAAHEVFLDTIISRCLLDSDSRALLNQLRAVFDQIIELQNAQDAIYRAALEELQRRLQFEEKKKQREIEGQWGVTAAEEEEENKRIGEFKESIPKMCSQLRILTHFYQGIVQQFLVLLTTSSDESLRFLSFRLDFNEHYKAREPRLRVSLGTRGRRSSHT
inactive: erlotinib -0.035 | [1] 0.021 | [2] -0.054 | [3] 0.044 | [4] 0.02 | [5] -0.039 | [6] 0.012 | [7] -0.044 | [8] -0.019 | IRAK-1-4 Inhibitor I -0.054 | ibrutinib -0.007 | [9] 0.018 | ralimetinib 0.03 | [10] 0.045 | [11] -0.039 | [12] 0.003 | [13] -0.037 | [14] 0.004 | [15] 0.106 | [16] 0.028

TUT4 (UniProt Q5TAX3)
Chain of UniProt Q5TAX3 (Q5TAX3 whole entry, looked up): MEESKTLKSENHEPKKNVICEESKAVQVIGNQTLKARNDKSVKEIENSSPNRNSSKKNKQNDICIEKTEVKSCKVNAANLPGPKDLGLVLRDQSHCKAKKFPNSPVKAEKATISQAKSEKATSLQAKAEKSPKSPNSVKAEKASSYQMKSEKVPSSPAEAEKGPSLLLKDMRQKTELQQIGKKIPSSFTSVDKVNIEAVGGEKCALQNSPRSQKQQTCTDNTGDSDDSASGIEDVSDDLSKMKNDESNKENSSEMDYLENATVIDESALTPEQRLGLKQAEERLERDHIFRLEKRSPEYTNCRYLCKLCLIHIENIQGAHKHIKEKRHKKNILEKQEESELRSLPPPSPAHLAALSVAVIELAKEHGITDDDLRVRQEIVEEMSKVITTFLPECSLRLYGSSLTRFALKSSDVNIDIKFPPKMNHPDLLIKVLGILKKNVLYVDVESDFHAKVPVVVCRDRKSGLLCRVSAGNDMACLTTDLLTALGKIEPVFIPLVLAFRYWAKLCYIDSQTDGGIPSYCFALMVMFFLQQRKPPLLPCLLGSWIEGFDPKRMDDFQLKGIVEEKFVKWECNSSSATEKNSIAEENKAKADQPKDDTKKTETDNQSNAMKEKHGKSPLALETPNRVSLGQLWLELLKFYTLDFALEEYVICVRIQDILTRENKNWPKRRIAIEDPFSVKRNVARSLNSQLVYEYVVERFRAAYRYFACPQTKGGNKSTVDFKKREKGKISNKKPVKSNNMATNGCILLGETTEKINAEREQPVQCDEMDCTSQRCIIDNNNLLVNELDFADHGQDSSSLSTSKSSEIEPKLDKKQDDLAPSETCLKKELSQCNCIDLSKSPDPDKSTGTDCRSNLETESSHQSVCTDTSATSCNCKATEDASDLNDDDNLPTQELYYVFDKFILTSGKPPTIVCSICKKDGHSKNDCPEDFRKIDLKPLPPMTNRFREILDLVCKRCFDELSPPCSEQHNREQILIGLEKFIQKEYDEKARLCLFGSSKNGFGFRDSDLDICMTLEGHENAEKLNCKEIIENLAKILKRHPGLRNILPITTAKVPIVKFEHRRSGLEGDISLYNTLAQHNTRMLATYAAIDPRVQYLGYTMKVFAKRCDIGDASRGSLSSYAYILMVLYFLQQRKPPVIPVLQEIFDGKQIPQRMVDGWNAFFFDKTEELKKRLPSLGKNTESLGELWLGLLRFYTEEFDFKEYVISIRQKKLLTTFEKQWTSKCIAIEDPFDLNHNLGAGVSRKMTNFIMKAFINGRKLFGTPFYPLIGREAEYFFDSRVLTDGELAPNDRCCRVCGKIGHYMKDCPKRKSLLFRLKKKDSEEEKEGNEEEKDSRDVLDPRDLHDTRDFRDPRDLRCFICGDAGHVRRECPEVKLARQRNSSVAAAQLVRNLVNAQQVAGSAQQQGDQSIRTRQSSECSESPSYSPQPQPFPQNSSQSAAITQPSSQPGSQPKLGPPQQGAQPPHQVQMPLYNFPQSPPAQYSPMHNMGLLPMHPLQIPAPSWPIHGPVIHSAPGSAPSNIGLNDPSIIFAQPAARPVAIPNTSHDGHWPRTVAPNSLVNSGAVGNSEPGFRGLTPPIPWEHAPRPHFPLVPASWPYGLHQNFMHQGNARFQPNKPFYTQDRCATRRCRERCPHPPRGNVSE
inactive: erlotinib -0.009 | [1] -0.048 | [2] -0.014 | [3] -0.062 | [4] -0.054 | [5] -0.004 | [6] -0.021 | [7] -0.029 | [8] 0.019 | IRAK-1-4 Inhibitor I 0.023 | ibrutinib 0.024 | [9] -0.013 | ralimetinib 0.006 | [10] -0.07 | [11] 0.023 | [12] -0.003 | [13] -0.045 | [14] -0.165 | [15] -0.007 | [16] 0.041

TIMM44 (UniProt O43615)
inactive: erlotinib -0.019 | [1] -0.02 | [2] -0.008 | [3] -0.019 | [4] 0.041 | [5] -0.012 | [6] 0.03 | [7] -0.019 | [8] 0.004 | IRAK-1-4 Inhibitor I -0.011 | ibrutinib 0.03 | [9] 0.005 | ralimetinib -0.008 | [10] -0.076 | [11] 0.013 | [12] 0.066 | [13] 0.025 | [14] -0.035 | [15] -0.005 | [16] 0.015

TBRG4 (UniProt Q969Z0)
inactive: erlotinib 0.033 | [1] -0.048 | [2] -0.036 | [3] 0.001 | [4] 0.013 | [5] -0.044 | [6] -0.031 | [7] 0.013 | [8] 0.008 | IRAK-1-4 Inhibitor I -0.009 | ibrutinib 0.014 | [9] 0.025 | ralimetinib 0.002 | [10] -0.023 | [11] -0.011 | [12] 0.001 | [13] 0.062 | [14] -0.041 | [15] 0.044 | [16] -0.023

TIAL1 isoform 2 (UniProt Q01085)
inactive: erlotinib 0.015 | [1] -0.001 | [2] 0.023 | [3] -0.015 | [4] -0.019 | [5] -0.035 | [6] 0.059 | [7] 0 | [8] 0.017 | IRAK-1-4 Inhibitor I 0.058 | ibrutinib 0.018 | [9] -0.004 | ralimetinib -0.063 | [10] -0.001 | [11] -0.001 | [12] 0.049 | [13] 0.015 | [14] -0.167 | [15] -0.06 | [16] -0.012

TRMT12 (UniProt Q53H54)
inactive: erlotinib 0.065 | [1] 0.01 | [2] 0.018 | [3] 0.058 | [4] -0.044 | [5] 0.106 | [6] -0.047 | [7] -0.064 | [8] 0.07 | IRAK-1-4 Inhibitor I -0.03 | ibrutinib -0.083 | [9] -0.009 | ralimetinib 0.094 | [10] 0.063 | [11] -0.018 | [12] -0.081 | [13] -0.048 | [14] 0.036 | [15] 0.033 | [16] -0.031

TNPO3 (UniProt Q9Y5L0)
inactive: erlotinib 0.022 | [1] 0.001 | [2] -0.019 | [3] -0.018 | [4] 0.019 | [5] -0.008 | [6] 0 | [7] 0.018 | [8] 0.017 | IRAK-1-4 Inhibitor I 0.021 | ibrutinib -0.008 | [9] 0.015 | ralimetinib 0.003 | [10] -0.023 | [11] -0.033 | [12] -0.006 | [13] 0 | [14] -0.015 | [15] 0.003 | [16] 0.008

TRIM56 (UniProt Q9BRZ2)
Chain of UniProt Q9BRZ2 (Q9BRZ2 whole entry, looked up): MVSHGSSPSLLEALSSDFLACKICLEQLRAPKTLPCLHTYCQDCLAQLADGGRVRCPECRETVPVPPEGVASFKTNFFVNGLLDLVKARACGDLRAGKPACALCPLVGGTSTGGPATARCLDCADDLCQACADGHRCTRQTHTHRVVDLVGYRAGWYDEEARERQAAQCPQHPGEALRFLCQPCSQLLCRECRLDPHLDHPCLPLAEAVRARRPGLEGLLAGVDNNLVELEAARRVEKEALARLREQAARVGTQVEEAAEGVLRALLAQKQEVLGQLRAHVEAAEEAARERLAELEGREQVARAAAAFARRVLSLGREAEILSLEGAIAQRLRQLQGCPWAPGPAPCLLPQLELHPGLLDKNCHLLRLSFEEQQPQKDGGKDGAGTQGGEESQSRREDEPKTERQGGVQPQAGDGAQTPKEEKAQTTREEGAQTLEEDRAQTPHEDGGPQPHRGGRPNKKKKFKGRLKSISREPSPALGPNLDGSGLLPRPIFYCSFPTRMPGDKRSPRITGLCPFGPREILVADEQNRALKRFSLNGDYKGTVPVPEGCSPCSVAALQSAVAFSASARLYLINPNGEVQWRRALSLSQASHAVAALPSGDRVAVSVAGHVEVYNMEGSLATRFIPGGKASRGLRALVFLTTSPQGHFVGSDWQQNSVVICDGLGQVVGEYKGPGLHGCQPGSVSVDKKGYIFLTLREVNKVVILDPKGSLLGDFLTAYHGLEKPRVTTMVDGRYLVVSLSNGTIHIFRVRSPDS
inactive: erlotinib 0.053 | [1] -0.021 | [2] 0.021 | [3] -0.049 | [4] 0.141 | [5] -0.013 | [6] 0.033 | [7] 0.039 | [8] 0.003 | IRAK-1-4 Inhibitor I 0.062 | ibrutinib 0.023 | [9] 0.007 | ralimetinib 0.028 | [10] 0.001 | [11] -0.03 | [12] 0 | [13] 0.002 | [14] -0.06 | [15] 0.014 | [16] 0.033

TMOD1 (UniProt P28289)
Chain of UniProt P28289 (P28289 whole entry, looked up): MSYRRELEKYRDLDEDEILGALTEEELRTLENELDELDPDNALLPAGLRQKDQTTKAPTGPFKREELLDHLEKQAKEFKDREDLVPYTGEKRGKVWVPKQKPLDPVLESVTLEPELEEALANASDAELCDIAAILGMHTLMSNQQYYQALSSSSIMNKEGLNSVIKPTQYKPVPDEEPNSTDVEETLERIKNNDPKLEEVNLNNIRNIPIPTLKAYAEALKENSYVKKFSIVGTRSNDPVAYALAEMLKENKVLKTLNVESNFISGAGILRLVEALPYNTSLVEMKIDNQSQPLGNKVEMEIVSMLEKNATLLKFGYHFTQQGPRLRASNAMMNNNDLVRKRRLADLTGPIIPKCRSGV
inactive: erlotinib 0.002 | [1] -0.091 | [2] 0.018 | [3] 0.018 | [4] -0.001 | [5] 0.003 | [6] 0.013 | [7] -0.005 | [8] -0.002 | IRAK-1-4 Inhibitor I 0.012 | ibrutinib 0.002 | [9] 0.007 | ralimetinib -0.015 | [10] -0.02 | [11] 0 | [12] -0.004 | [13] 0.006 | [14] 0 | [15] 0.016 | [16] -0.019

TMEM167B (UniProt Q9NRX6)
Chain of UniProt Q9NRX6 (Q9NRX6 whole entry, looked up): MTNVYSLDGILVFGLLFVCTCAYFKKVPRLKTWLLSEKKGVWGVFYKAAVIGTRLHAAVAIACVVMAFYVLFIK
inactive: erlotinib -0.061 | [1] -0.016 | [2] -0.006 | [3] -0.042 | [4] -0.044 | [5] -0.002 | [6] 0.013 | [7] -0.056 | [8] 0.036 | IRAK-1-4 Inhibitor I -0.014 | ibrutinib 0.019 | [9] -0.02 | ralimetinib 0.015 | [10] 0.001 | [11] -0.02 | [12] -0.058 | [14] 0.021 | [15] 0.035 | [16] -0.033
